According to PubChem BioAssay (EPA / NIEHS):
Several values for one entry are separate records, joined by “and”; a condition that tells them apart may be missing. Equal values may be shown once. Activity calls are given as the source filed them. The calls were made as follows: active = hit-call score of the fitted dose curve at least 0.9, where 1 is the maximum; inactive = score below 0.9.

Biological target: Cellular tumor antigen p53 (Homo sapiens) (UniProt P04637)
Experiment: ATG_p53_CIS: Attagene CIS-FACTORIAL HepG2 Assay for human p53 Transcription Factor (AID 2282994)
Conditions: HepG2 p53 cis-element reporter, Attagene mRNA; actives raise or lower the signal
How it was run: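 Read-out: reporter mRNA by RT-PCR plus capillary electrophoresis with fluorescence detection. Human HepG2 liver cells carried transfected multi-reporter cis-element constructs, dosed 24 h. Gain or loss of signal fitted bidirectionally against DMSO control.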

Chain of Cellular tumor antigen p53 (Homo sapiens) (P04637 whole entry, looked up): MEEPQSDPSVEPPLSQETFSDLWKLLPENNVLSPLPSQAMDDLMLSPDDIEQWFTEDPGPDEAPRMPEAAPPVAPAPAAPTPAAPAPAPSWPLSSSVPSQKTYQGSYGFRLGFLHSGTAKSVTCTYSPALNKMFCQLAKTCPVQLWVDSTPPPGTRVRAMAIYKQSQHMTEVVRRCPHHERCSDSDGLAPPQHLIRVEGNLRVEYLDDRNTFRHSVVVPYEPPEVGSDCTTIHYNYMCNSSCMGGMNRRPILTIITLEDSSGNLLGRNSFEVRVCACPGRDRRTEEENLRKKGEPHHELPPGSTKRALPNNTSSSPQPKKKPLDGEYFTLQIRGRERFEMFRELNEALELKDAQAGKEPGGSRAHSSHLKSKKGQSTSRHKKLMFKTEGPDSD

SMILES	outcome	AC50
O=C(F)C1(F)C(F)(F)C(F)(F)C(F)(F)C(F)(F)C1(F)F	inactive	
CCN(CC)c1ccc(C=O)cc1	inactive	
CCCCOC(=O)[C@H](C)O	inactive	
COCCC(=O)OC	inactive	
Cc1ccc(S(=O)(=O)C(I)I)cc1		8910 nM (active)
C#CC(O)CCC (stereo not drawn)	inactive	
O=C(O)C(F)(F)C(F)(F)C(F)(F)C(=O)O	inactive	
CC(C)Nc1ccc(NC(C)C)c2c1C(=O)c1ccccc1C2=O	inactive	
CN(N=O)C(=O)N[C@@H]1[C@@H](O)[C@H](O)[C@@H](CO)O[C@@H]1O	inactive	
OCCCCC(F)(F)C(F)(F)C(F)(F)C(F)(F)F	inactive	
COC(F)(C(F)F)C(F)(F)F (stereo not drawn)	inactive	
N#CCCOCCC#N	inactive	
O=C(c1ccccc1)c1ccc(Cl)cc1	inactive	
Nc1cccnc1N	inactive	

Read-out: not listed separately
Experiment: BSK_3C_TissueFactor: BioMAP Diversity Plus: 3C Assay for Tissue Factor Biomarker Activity (AID 2282997)
Conditions: BioMAP 3C HUVEC, tissue factor biomarker readout; actives raise or lower the signal
How it was run: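 HUVEC, 3C system, 24 h post-dose; Tissue Factor by ELISA; bidirectional fit vs DMSO baseline.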

SMILES	outcome	AC50
NCC(F)(F)C(F)(F)C(F)(F)C(F)(F)C(F)(F)C(F)(F)F	inactive	
O=C1c2c(O)ccc(Nc3ccc(CCO)cc3)c2C(=O)c2c([N+](=O)[O-])ccc(O)c21		700 nM (active)
O=S(=O)(Cl)C(F)(F)C(F)(F)C(F)(F)C(F)(F)C(F)(F)C(F)(F)C(F)(F)C(F)(F)F	inactive	
NC(=O)C(F)(F)C(F)(F)C(F)(F)C(F)(F)C(N)=O	inactive	
OCC(F)(F)C(F)(F)C(F)(F)CO	inactive	
CCN(CCO)S(=O)(=O)C(F)(F)C(F)(F)C(F)(F)C(F)(F)C(F)(F)C(F)(F)C(F)(F)C(F)(F)F		55.1 µM (active) and 9.9 µM (active)
NC(=O)C(F)(F)C(F)(F)C(F)(F)C(F)F	inactive	
O=C=Nc1cccc2c(N=C=O)cccc12	inactive	
CC1=CC2C3C=CC(C3)C2C1C (stereo not drawn)	inactive	
O=C=NCc1cccc(CN=C=O)c1	inactive	
O=C(O)C(F)(F)OC(F)(F)C(F)(F)OC(F)(F)C(F)(F)OC(F)(F)F	inactive	
NC(O)(C(F)(F)F)C(F)(F)F	inactive	
O=C(Cl)C(F)(F)C(F)(F)C(F)(F)C(F)(F)C(F)(F)C(F)(F)C(F)(F)F	inactive	
O=C(F)C1(F)C(F)(F)C(F)(F)C(F)(F)C(F)(F)C1(F)F	inactive	
CCN(CC)c1ccc(C=O)cc1	inactive	
Cc1ccc(S(=O)(=O)C(I)I)cc1		1850 nM (active)
O=C(O)C(F)(F)C(F)(F)C(F)(F)C(=O)O	inactive	
OCCCCC(F)(F)C(F)(F)C(F)(F)C(F)(F)F	inactive	
COC(F)(C(F)F)C(F)(F)F (stereo not drawn)	inactive	
